Common to all, as to test: DAPPL (digital affinity profiling via proximity ligation, sequencing); 10 mM Tris-HCl pH 7.5, 50 mM NaCl, 1 mM DTT, 4% glycerol, room temperature, 30 min; GST-TFs on glutathione beads, 16-mer random dsDNA library, 0.1% formaldehyde crosslink after washing; high values mean tight binding
One experiment deals with T1, FLI1 (Homo sapiens, UniProt Q01543 1-452).
T1 sequence: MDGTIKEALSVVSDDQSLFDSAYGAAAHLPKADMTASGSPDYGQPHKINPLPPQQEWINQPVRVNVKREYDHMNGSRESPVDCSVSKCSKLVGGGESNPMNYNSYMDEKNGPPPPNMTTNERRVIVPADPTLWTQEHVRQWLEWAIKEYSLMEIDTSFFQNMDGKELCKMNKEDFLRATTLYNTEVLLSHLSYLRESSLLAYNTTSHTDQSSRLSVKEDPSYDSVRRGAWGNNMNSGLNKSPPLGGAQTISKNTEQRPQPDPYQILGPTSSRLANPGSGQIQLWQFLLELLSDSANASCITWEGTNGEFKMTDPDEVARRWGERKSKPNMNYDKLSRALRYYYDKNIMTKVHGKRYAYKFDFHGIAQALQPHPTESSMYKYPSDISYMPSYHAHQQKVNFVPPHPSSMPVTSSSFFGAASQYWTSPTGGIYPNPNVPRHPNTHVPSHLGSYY
The conditions noted are these: protein: recombinant; tags: N-terminal GST; dsDNA, one strand shown. In outline: (§1)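 Sequencing on an Illumina NextSeq500 followed washing, crosslinking with 0.1% formaldehyde, proximity ligation (BsaI/T4 ligase, 1 h, 37 °C) and PCR amplification of pools that had been incubated for 30 min at room temperature with 200 nmole of a random double-stranded 16-mer DNA library in Tris/NaCl/DTT/glycerol buffer. Each pool held DNA-barcoded human transcription factors, expressed in yeast as GST fusions and captured on glutathione beads, plus a tag-only sample. Binding signal is a hexamer's read frequency for a factor divided by its frequency in the tag-only sample.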

For a further experiment, the target named is T2, ELK1 (Homo sapiens, UniProt P19419 1-428).
T2 sequence: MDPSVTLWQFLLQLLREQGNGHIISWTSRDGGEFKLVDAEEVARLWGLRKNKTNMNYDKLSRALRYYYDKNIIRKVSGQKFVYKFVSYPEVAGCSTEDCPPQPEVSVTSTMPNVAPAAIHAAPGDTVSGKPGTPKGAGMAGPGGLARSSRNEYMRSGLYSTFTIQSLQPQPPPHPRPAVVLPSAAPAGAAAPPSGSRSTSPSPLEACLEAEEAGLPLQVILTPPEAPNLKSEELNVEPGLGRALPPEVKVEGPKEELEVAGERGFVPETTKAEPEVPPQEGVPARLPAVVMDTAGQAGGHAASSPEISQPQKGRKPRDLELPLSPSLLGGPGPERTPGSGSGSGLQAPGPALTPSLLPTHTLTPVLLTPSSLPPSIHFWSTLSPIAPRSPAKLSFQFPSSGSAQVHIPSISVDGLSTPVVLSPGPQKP
As to conditions: protein: recombinant; tags: N-terminal GST; dsDNA, one strand shown. The method, boiled down:
as §1

The target of another experiment is T3, GABPA (Homo sapiens, UniProt Q06546 1-454).
T3 sequence: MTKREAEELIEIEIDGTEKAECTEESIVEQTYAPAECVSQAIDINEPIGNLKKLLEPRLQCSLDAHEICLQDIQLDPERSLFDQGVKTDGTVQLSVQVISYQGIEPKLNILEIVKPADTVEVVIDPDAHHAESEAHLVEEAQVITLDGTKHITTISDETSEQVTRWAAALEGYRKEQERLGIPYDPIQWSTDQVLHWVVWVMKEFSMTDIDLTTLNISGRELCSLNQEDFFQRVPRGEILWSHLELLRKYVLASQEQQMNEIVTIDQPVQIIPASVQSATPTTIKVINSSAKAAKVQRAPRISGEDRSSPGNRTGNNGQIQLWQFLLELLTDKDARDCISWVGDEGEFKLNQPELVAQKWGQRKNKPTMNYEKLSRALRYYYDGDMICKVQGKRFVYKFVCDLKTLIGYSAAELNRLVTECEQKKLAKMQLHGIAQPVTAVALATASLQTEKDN
The conditions noted are these: protein: recombinant; tags: N-terminal GST; dsDNA, one strand shown. The method, boiled down:
as §1

The target in the next experiment is T4, ERG (Homo sapiens, UniProt P11308 1-479).
T4 sequence: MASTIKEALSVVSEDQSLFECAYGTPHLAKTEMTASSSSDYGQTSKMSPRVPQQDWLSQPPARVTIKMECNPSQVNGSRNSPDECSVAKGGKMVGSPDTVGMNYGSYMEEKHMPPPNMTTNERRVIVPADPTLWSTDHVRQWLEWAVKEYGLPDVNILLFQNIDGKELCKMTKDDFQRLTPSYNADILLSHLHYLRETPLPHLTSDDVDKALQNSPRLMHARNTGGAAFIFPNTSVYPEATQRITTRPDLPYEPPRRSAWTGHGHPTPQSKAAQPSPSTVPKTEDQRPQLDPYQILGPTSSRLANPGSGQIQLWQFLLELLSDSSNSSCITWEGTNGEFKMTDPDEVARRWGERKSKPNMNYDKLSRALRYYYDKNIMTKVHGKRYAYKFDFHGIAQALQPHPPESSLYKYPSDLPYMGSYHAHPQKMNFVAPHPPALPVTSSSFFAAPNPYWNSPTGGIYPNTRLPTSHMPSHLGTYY
As to conditions: protein: recombinant; tags: N-terminal GST; dsDNA, one strand shown. The method, boiled down:
as §1

For the next experiment, the target named is ELF1 (Homo sapiens, UniProt P32519 1-619). The conditions noted are these: protein: recombinant; tags: N-terminal GST; dsDNA, one strand shown. In outline: as §1
Chain of ELF1 (P32519 whole entry): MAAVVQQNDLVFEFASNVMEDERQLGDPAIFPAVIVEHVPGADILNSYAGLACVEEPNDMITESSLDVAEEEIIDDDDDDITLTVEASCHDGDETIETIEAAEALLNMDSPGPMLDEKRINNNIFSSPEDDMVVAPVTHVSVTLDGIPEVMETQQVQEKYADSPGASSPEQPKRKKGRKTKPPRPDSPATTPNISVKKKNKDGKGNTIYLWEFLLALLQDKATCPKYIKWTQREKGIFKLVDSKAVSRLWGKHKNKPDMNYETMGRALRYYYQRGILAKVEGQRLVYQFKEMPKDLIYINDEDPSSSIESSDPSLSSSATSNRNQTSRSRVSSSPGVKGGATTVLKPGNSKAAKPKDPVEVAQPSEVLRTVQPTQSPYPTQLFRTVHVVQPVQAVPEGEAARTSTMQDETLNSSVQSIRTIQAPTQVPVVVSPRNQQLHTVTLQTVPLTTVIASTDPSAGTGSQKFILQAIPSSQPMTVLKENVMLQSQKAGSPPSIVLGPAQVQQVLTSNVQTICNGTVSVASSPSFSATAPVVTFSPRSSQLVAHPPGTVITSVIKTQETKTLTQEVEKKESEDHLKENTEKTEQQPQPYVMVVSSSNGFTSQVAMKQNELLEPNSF
The next experiment has as its target T5, EHF (Homo sapiens, UniProt Q9NZC4 1-300).
T5 sequence: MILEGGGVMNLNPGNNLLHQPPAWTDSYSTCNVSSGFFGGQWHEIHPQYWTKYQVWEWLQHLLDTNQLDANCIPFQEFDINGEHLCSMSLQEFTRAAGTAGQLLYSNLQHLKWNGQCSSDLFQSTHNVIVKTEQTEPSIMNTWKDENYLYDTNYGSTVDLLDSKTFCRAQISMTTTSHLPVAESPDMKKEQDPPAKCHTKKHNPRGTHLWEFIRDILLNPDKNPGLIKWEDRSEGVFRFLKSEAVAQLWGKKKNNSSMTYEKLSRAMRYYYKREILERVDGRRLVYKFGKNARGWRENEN
The conditions noted are these: protein: recombinant; tags: N-terminal GST; dsDNA, one strand shown. The method, boiled down: as §1

Another experiment concerns the target SPI1 (Homo sapiens, UniProt P17947 1-270). As to conditions: protein: recombinant; tags: N-terminal GST; dsDNA, one strand shown. The method, boiled down:
as §1

A further experiment deals with SPIB (Homo sapiens, UniProt Q01892 1-262). The conditions noted are these: protein: recombinant; tags: N-terminal GST; dsDNA, one strand shown. The method, boiled down:
as §1

The target of another experiment is T6, ELK3 (Homo sapiens, UniProt P41970 1-407).
T6 sequence: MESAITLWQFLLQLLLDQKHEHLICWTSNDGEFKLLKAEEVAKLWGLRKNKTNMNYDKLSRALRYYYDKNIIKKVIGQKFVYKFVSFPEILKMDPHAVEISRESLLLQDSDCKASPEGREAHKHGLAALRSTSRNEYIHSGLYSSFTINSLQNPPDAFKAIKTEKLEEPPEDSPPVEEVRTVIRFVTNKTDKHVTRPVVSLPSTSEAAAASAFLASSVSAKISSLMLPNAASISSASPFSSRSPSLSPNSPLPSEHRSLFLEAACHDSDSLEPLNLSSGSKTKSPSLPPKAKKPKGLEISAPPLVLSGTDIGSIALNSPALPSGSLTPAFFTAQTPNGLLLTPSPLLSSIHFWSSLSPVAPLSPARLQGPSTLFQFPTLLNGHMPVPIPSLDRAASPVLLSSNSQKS
The conditions noted are these: protein: recombinant; tags: N-terminal GST; dsDNA, one strand shown. The method, boiled down: as §1

The target of another experiment is T7, FEV (Homo sapiens, UniProt Q99581 1-238).
T7 sequence: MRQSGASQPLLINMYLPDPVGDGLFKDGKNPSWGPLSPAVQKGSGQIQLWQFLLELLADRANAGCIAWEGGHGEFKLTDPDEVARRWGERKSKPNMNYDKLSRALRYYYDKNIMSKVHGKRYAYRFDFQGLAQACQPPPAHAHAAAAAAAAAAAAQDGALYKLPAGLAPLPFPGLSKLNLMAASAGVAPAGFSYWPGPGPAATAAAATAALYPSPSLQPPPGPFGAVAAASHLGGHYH
The conditions noted are these: protein: recombinant; tags: N-terminal GST; dsDNA, one strand shown. The method, boiled down:
as §1

In another experiment the target is ETV5 (Homo sapiens, UniProt P41161 1-510). The conditions noted are these: protein: recombinant; tags: N-terminal GST; dsDNA, one strand shown. In outline:
as §1

For another experiment, the target named is HSF1 (Homo sapiens, UniProt Q00613 1-529). As to conditions: protein: recombinant; tags: N-terminal GST; chain copies: 3; dsDNA, one strand shown. In outline:
as §1

The target in another experiment is T8, SPIC (Homo sapiens, UniProt Q8N5J4 1-248).
T8 sequence: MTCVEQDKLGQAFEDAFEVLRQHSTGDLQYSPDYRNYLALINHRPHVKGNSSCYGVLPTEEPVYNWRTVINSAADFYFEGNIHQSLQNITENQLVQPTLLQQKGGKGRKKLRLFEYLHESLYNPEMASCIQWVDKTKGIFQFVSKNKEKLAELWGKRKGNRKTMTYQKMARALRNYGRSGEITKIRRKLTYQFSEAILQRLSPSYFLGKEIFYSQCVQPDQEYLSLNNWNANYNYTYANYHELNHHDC
The conditions noted are these: protein: recombinant; tags: N-terminal GST; dsDNA, one strand shown. In outline:
as §1

A further experiment addresses ELF4 (Homo sapiens, UniProt Q99607 1-663). As to conditions: protein: recombinant; tags: N-terminal GST; dsDNA, one strand shown. In outline:
as §1

The target in another experiment is T9, ELK4 (Homo sapiens, UniProt P28324-2 1-405).
T9 sequence: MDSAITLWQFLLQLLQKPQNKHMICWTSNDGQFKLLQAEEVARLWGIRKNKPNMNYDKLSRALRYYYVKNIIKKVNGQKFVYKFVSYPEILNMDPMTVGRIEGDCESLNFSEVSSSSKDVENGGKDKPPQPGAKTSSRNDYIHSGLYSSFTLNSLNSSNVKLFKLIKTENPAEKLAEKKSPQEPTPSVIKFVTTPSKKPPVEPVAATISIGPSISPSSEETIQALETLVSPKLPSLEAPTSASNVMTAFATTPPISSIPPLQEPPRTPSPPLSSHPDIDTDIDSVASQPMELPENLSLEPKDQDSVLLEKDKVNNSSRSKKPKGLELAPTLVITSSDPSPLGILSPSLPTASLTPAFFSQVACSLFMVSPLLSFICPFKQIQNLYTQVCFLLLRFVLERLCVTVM
As to conditions: protein: recombinant; tags: N-terminal GST; dsDNA, one strand shown. In outline: as §1

In the next experiment the target is T10, ETV2 (Homo sapiens, UniProt O00321 1-342).
T10 sequence: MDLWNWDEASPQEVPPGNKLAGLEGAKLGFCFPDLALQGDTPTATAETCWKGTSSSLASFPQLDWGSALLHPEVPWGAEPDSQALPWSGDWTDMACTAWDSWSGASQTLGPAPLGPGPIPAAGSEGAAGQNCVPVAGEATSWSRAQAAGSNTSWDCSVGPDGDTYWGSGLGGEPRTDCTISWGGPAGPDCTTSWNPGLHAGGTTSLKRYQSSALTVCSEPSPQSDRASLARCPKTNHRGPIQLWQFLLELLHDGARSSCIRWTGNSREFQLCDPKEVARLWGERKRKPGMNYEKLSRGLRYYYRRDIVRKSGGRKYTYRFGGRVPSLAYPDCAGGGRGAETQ
As to conditions: protein: recombinant; tags: N-terminal GST; dsDNA, one strand shown. The method, boiled down:
as §1

In the next experiment the target is T11, ELF3 (Homo sapiens, UniProt P78545 1-371).
T11 sequence: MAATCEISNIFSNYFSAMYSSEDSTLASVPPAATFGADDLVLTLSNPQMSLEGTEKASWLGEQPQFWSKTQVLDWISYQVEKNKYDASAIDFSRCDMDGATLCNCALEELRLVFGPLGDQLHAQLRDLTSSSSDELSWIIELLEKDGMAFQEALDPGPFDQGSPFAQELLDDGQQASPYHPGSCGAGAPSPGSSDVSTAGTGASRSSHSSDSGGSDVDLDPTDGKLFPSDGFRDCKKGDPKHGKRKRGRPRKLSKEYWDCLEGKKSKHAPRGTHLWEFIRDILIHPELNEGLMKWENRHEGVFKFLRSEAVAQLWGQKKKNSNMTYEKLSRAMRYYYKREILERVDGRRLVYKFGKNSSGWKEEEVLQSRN
The conditions noted are these: protein: recombinant; tags: N-terminal GST; dsDNA, one strand shown. The method, boiled down:
as §1

The next experiment concerns the target CRX (Homo sapiens, UniProt O43186 1-299). As to conditions: protein: recombinant; tags: N-terminal GST; dsDNA, one strand shown. In outline:
as §1

Chain of ETV5 (P41161 whole entry): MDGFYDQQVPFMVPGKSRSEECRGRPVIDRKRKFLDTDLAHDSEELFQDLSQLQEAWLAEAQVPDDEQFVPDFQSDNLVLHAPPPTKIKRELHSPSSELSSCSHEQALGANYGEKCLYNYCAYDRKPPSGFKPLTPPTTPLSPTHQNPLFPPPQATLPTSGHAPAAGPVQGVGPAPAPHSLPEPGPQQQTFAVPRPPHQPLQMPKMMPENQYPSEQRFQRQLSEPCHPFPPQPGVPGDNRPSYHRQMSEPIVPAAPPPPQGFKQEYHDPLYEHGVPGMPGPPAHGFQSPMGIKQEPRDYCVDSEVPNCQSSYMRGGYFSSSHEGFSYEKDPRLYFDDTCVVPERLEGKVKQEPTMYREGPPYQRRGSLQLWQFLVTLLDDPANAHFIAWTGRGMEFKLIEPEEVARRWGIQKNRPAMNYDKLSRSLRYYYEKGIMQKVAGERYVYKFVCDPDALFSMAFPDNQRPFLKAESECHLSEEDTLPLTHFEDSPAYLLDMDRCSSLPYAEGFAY
Chain of SPIB (Q01892 whole entry): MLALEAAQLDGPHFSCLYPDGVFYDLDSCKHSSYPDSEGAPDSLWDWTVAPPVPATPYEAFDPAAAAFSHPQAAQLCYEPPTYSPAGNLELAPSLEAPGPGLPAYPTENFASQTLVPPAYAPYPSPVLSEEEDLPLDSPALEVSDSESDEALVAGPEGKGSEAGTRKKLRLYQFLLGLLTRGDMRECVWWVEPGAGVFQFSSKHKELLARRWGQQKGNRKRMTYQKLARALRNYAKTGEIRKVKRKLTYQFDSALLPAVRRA
Chain of HSF1 (Q00613 whole entry): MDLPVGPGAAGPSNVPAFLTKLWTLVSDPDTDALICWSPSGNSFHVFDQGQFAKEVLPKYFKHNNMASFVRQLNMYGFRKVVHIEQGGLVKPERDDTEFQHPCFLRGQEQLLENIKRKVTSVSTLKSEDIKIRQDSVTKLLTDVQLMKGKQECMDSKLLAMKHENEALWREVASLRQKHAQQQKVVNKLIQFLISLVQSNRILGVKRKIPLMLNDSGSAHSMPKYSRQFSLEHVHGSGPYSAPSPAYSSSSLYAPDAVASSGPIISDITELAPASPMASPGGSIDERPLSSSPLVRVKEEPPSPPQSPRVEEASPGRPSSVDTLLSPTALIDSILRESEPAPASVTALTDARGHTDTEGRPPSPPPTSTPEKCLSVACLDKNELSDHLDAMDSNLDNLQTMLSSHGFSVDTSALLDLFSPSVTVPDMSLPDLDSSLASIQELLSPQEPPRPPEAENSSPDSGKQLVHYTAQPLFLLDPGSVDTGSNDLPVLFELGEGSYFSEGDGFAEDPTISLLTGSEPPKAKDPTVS
Chain of CRX (O43186 whole entry): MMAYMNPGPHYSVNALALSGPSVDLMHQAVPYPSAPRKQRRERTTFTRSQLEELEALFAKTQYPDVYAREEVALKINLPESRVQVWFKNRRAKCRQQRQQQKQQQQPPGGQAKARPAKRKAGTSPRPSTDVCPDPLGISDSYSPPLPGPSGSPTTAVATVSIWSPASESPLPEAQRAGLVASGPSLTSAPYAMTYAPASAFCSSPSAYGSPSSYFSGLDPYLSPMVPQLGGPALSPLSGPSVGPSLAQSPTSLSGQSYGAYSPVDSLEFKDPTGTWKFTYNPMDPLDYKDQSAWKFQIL
Chain of ELF4 (Q99607 whole entry): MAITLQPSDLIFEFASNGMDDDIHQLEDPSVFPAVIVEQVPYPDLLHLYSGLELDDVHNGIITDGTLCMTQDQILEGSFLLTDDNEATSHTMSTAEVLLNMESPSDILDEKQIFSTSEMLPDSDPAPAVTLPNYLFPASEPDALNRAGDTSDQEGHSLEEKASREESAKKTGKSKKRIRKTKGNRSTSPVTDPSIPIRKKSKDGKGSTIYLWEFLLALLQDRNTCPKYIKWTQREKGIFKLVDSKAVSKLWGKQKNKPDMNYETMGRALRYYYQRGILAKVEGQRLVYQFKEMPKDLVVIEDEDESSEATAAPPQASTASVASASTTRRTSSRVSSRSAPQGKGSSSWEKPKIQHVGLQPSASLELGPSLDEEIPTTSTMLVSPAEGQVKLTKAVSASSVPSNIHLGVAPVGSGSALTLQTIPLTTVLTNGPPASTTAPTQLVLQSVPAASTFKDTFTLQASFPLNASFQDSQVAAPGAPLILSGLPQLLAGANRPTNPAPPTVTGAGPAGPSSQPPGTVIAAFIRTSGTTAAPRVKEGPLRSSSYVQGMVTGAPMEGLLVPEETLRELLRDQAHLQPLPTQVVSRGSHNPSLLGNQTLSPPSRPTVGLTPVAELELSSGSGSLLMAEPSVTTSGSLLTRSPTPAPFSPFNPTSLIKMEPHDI

As for GTTAAG, the binding signal with FLI1 was 1.04 fold enrichment (6-mer frequency, TF over GST control); with ELK1, 1.12 fold enrichment (6-mer frequency, TF over GST control); in the experiment with GABPA, 1.07 fold enrichment (6-mer frequency, TF over GST control); with ERG it was 1.05 fold enrichment (6-mer frequency, TF over GST control); with ELF1, 1.04 fold enrichment (6-mer frequency, TF over GST control); with EHF it was 1.01 fold enrichment (6-mer frequency, TF over GST control). Further, the binding signal in the experiment with SPI1 is 1.01 fold enrichment (6-mer frequency, TF over GST control); with SPIB, 1.02 fold enrichment (6-mer frequency, TF over GST control); with ELK3, 1.05 fold enrichment (6-mer frequency, TF over GST control); with FEV, 1.02 fold enrichment (6-mer frequency, TF over GST control); in the experiment with ETV5, 1.03 fold enrichment (6-mer frequency, TF over GST control); with HSF1, 1.3 fold enrichment (6-mer frequency, TF over GST control). The binding signal with SPIC was 1.06 fold enrichment (6-mer frequency, TF over GST control); with ELF4 it was 1.1 fold enrichment (6-mer frequency, TF over GST control); with ELK4, 1.06 fold enrichment (6-mer frequency, TF over GST control); in the experiment with ETV2 it was 1.1 fold enrichment (6-mer frequency, TF over GST control); with ELF3 it was 1.06 fold enrichment (6-mer frequency, TF over GST control); with CRX it was 1.87 fold enrichment (6-mer frequency, TF over GST control).

The record behind these values is publication PMC7862700, “An all-to-all approach to the identification of sequence-specific readers for epigenetic DNA modifications on cytosine”.
